Data on 10 compounds can be found in PubChem BioAssay.

Assay [1] in a line: inhibitors of TNFa-induced NFkB p65 translocation, primary screen, imaging, HUVEC, MLSMR starter and 10KST1 sets (AID 438;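 active = inhibition above 20% together with a positive visual image hit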;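 also: compound added about 3h40 before a 20 min TNFalpha stimulation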;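 as to inhibition: signal is the nuclear over cytoplasmic p65 intensity ratio per well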). The following applies: HUVEC TNFa-induced p65 nuclear translocation; cell count: measured here: nuclei count (cytotoxicity indicator), at 2.08 µM; inhibition: at 2 µM, stronger effect = higher value, 0% TNFa-plus-vehicle, 100% no-TNFa wells.
Assay [2] in a line: inhibitors of mutant huntingtin aggregation, primary screen, imaging, exon1htt(103Q)mCFP cells, high-content imaging (AID 483;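 active = visual image review flags a hit and inhibition of aggregation exceeds 20%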;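 also: compound exposure lasted 3 days before fixation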;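 as to nuclei count: percent of the per-plate median nuclei count of sample wells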). The conditions noted are these: exon1htt(103Q)mCFP cell line, aggregate imaging, at 2 µM; inhibition of aggregation: stronger effect = higher value; nuclei count: measured here: cell count, toxicity.
A short description of assay [3]: inhibitors of E-selectin induction by TNFa, primary screen, imaging, HUVEC, immunofluorescence, MLSMR starter and 10KST1 sets (AID 487;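 active = visually confirmed hit in the image check and inhibition above 20%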;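 as to inhibition: signal is fraction of cell area covered by stained E-selectin grains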;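 as to nuclei count: 100% = median nuclei count of all wells on the same plate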). The following applies: HUVEC TNFalpha-induced E-selectin immunofluorescence imaging, at 2 µM; inhibition: stronger effect = higher value; nuclei count: measured here: cell number, toxicity.
Assay [4] is described as follows: DUSP6 inhibitors restoring Erk phosphorylation by chemical complementation, primary imaging in DUSP6-transfected HeLa (AID 609;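 active = compounds giving at least 50% inhibition in the cell-based MKP-3 phosphatase rescue imaging test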;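 as to inhibition: phospho-Erk level distribution per well compared with pooled transfected vehicle control wells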). The following applies: HeLa MKP-3 transfected, phospho-Erk imaging KS statistic, at 10 µM, cells stimulated with TPA for 15 min.
Assay [5] deals with Dual specificity protein phosphatase 6 (Homo sapiens) (UniProt Q16828). Described as above. The following applies: HeLa MKP-3 transfected, phospho-Erk imaging KS statistic; at 10 µM; stronger effect = higher value; cells stimulated with TPA for 15 min.
Assay [6] addresses Voltage-gated potassium channel subunit beta-2 (Rattus norvegicus) (UniProt P62483). The assay can be described thus: KvBeta enzyme negative modulators, primary screen, biochemical, NADPH fluorescence (AID 622;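 active = fluorescence slope higher than the sample average by over 3 SD, cut at about -0.22 in these data, passing the limit was not always enough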;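 also: slope of raw intensity against log time taken from 70 to 1610 s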). The following applies: recombinant KvBeta, 4-cyanobenzaldehyde reduction, at 10 µM, stronger effect = higher value.
Assay [7] has the same target. The assay can be described thus: KvBeta positive modulators, primary screen, biochemical, NADPH fluorescence (AID 623;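 active = NADPH fluorescence slope more negative than the mean of all samples by about 3 SD, 99.7% confidence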;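 also: fluorescence intensity change per second fitted from 20 to 320 s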). The following applies: Recombinant KvBeta, NADPH fluorescence decrease slope, 10 min; at 10 µM; stronger effect = lower value.
Assay [8] has as its target Alpha-2C adrenergic receptor (Homo sapiens) (UniProt P18825). The assay can be described thus: modulators of alpha2C/GIRK thallium flux, primary screen, cell-based, HEK293 alpha2C/GIRK1/2 (AID 624;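 active = fluorescence slope after compound addition differing from the mean of all screened samples at 99.7% confidence, in either direction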;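 also: slope of fluorescence ratio to pre-addition baseline per second over 15 to 24 s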). The conditions noted are these: thallium flux BTC fluorescence, at 10 µM, actives lie on both sides.
Assay [9] in a line: inhibitors of larval lipid processing in zebrafish, primary screen, whole organism, PED6 fluorescence, gall bladder and intestine (AID 686;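 active = a full or partial loss of lipid-probe fluorescence in the fish gall bladder, intestine or both, judged by eye; inactive = no fluorescence loss, or compound toxic to the fish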;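 also: larvae 5 to 7 days old with five fish per well; signal comes from phospholipase A2 cleavage of quenched PED6 carried via bile; overnight exposure to compound and PED6 before scoring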). The following applies: Zebrafish larvae PED6 lipid processing, fluorescence scoring; screened at 20 µM (by protocol).
Assay [10] in a line: inhibitors of Chlamydomonas gravitaxis, primary screen, whole organism, Chlamydomonas reinhardtii, WT vs cilia-less mutant, absorbance, 96-well (AID 463189).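 Also: 0% = wild type cc124 cells in DMSO and 100% = ciliumless bld1 mutant cells.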 The conditions noted are these: OD600 absorbance, 2 days, at 10 µM, stronger effect = higher value.
Assay [11] can be described thus: inhibitors of Sendai virus-induced IRF3 signaling, primary screen, TLR/RLR signaling modifier project, cell-based, Sendai virus stimulus, luciferase, 10K MLSCN set (AID 602276;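 active = inhibition at or above 50% at 10 µM; inactive = inhibition below 50%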;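 also: firefly luciferase from ISG56 promoter only with Renilla not read in this screen; 0% = Sendai virus plus DMSO and 100% = medium plus DMSO without virus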). The conditions noted are these: HEK293 RL24 IRF3 luciferase reporter, at 10 µM, stronger effect = higher value. Background: In a reporter assay the amount or activity of a reporter protein is the signal.

The nature of assay [12]: inhibitors of poly I:C-induced TLR3 signaling, primary screen, cell-based, poly I:C stimulus, luciferase, 10K MLSCN set (AID 602277;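 active = inhibition of the reporter signal at or above 50%; inactive = inhibition below 50%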). The conditions noted are these: HEK293-TLR3 RL24 IRF3 luciferase reporter, at 10 µM, stronger effect = higher value.
The mark [13] stands for this setting: measured here: cell density z-score.
Where [14] appears, read: measured here: nuclear c-Myc green intensity z-score.
Where [15] appears, read: measured here: nuclear pErk red intensity z-score, stronger effect = higher value.

“And” between values parts separate entries of the source, which are not always exact repeats. Equal entries are not always repeated. The source made the active and inactive calls.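 The calls were made as follows, unless noted: active = inhibition at or above 50% relative to wild type and mutant plate controls; inactive = inhibition below 50%.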

Chain of Alpha-2C adrenergic receptor (Homo sapiens) (P18825 whole entry, looked up): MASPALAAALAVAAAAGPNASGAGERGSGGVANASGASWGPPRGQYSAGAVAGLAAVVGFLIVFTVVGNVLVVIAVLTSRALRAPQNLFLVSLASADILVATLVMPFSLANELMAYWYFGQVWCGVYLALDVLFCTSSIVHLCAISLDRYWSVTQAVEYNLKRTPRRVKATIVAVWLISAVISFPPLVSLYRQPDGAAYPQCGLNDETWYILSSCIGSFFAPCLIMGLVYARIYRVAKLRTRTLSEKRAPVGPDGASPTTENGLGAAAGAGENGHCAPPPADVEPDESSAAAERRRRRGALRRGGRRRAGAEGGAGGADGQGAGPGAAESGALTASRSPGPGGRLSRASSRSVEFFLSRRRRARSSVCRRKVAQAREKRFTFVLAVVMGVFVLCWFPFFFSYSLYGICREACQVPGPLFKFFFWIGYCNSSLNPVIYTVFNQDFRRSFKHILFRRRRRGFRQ
Chain of Dual specificity protein phosphatase 6 (Homo sapiens) (Q16828 whole entry, looked up): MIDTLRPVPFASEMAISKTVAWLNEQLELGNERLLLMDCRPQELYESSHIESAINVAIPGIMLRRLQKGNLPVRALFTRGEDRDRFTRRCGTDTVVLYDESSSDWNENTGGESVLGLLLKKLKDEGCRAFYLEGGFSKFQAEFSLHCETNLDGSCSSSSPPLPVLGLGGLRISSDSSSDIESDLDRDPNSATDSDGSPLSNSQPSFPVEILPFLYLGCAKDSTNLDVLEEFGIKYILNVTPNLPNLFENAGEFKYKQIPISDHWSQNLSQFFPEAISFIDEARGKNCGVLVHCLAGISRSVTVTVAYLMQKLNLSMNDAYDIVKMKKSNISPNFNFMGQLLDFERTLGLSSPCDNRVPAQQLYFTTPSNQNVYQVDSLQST
Chain of Voltage-gated potassium channel subunit beta-2 (Rattus norvegicus) (P62483 whole entry, looked up): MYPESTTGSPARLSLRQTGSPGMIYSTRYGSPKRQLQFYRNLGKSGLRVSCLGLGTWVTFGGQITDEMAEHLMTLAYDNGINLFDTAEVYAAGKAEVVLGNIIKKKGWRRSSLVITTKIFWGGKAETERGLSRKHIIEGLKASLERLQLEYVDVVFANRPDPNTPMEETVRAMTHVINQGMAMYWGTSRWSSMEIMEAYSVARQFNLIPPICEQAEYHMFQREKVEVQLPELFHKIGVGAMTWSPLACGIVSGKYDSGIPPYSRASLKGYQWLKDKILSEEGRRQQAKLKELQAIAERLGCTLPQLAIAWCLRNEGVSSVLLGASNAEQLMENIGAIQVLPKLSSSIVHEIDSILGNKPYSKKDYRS

Usually inhibition stands for the change of the read-out against control, counted positive when it falls. In the case of `NS(=O)(=O)c1cc2c(cc1C(F)(F)F)NC(Cc1ccccc1)NS2(=O)=O` (stereo not given), the cell count in assay [1] came out at 519. Further, the inhibition in [1] is -2.8% (inactive); in assay [3], -18.5% (inactive); in assay [5] it was -0.493% (inactive); in [10], -16.5% (inactive); in assay [11] it was 9.6% (inactive); in assay [12], 2% (inactive). Also, the inhibition of aggregation in assay [2] was 18.4% (inactive). Also, the values for the nuclei count in assay [2] and in assay [3] were 75.3% and 105%, respectively. For the same compound, the z-score in [4] (setting [13]) is -0.539; in assay [4] (setting [14]), -0.574; in assay [4] (setting [15]) it was 0.0203. In [6], the fluorescence slope is -0.528 (inactive). The NADPH fluorescence slope in assay [7] was 7.9e-07 (inactive). Besides, the slope in assay [8] was 0.00523 (inactive). The compound was called inactive in assay [9].

Take `Cc1ncc([N+](=O)[O-])n1CC(O)CCl` (stereo not given): the cell count in assay [1] was determined as 546. Moreover, the inhibition in [1] was -5% (inactive); in assay [3], -91.7% (inactive); in assay [5] it was 3.45% (inactive); in assay [10], -0.632% (inactive); in assay [11], -0.807% (inactive); in assay [12], 16.6% (inactive). In [2], the inhibition of aggregation was -12.8% (inactive). For the same compound, the results for the nuclei count in assay [2] and in assay [3] were 100% and 114%, respectively. Further, the results for the z-score in assay [4] (setting [13]), in assay [4] (setting [14]) and in [4] (setting [15]) were 0.947, -1.73 and -1.47, respectively. Besides, in assay [6], the fluorescence slope is -0.5 (inactive). Further, the NADPH fluorescence slope in assay [7] was 2.8e-05 (inactive). Also, in assay [8], the slope is 0.00498 (inactive). Further, the call in assay [9] was inactive.

As to `O/N=C/c1ccc(OCC(O)COc2ccc(/C=N/O)cc2)cc1`, the cell count in assay [1] came to 678. For the same compound, the inhibition was 3.9% (inactive) in [1]; -37.7% (inactive) in assay [3]; -8.59% (inactive) in [5]; 13.7% (inactive) in assay [10]; -3.4% (inactive) in [11]; -9.91% (inactive) in assay [12]. In addition, the inhibition of aggregation in [2] was 8.1% (inactive). Further, the values for the nuclei count in assay [2] and in [3] were 104% and 114%, respectively. Besides, the z-score in assay [4] (setting [13]) is 0.736; in [4] (setting [14]) it was -0.218; in [4] (setting [15]), -0.78. Also, in assay [6], the fluorescence slope was -0.33 (inactive). In addition, the NADPH fluorescence slope in assay [7] was -1e-05 (inactive). Besides, in assay [8], the slope was 0.00891 (inactive). In addition, the compound was called inactive in [9].

Regarding `CCOC(=O)[C@H](CCc1ccccc1)N[C@@H](C)C(=O)N1CCC[C@H]1C(=O)O`, the cell count in assay [1] is 512. The inhibition is -1.7% (inactive) in assay [1]; -7.9% (inactive) in assay [3]; 11.3% (inactive) in [5]; 34.1% (inactive) in assay [10]; 9.18% (inactive) in assay [11]; 28.5% (inactive) in assay [12]. Moreover, in assay [2], the inhibition of aggregation is -27.5% (inactive). The nuclei count is 76.9% in assay [2] and 112% in assay [3]. Moreover, the z-score is 1.2 in [4] (setting [13]), 0.592 in assay [4] (setting [14]) and -0.0475 in assay [4] (setting [15]). In addition, the fluorescence slope in assay [6] was -0.554 (inactive). Further, the NADPH fluorescence slope in assay [7] was -1.6e-05 (inactive). The slope in [8] was 0.00627 (inactive). The result in assay [9] was inactive.

Turning to `CC(=O)Nc1nnc(S(N)(=O)=O)s1`, the cell count in assay [1] is 660. Moreover, the inhibition is -4.8% (inactive) in assay [1]; -29.7% (inactive) in assay [3]; 13.3% (inactive) in [5]; 0.808% (inactive) and -5.65% (inactive) in assay [10]; -14.2% (inactive) in assay [11]; 1.99% (inactive) in [12]. Moreover, the inhibition of aggregation in assay [2] is -0.3% (inactive). For the same compound, the nuclei count worked out at 93.8% in [2] and 122% in [3]. The z-score in assay [4] (setting [13]) was -0.588; in assay [4] (setting [14]), -1.08; in assay [4] (setting [15]) it was 0.272. Moreover, in [6], the fluorescence slope was -0.462 (inactive). In assay [7], the NADPH fluorescence slope is -6.7e-05 (inactive). For the same compound, the slope in assay [8] is 0.0054 (inactive). Also, in [9], the outcome is “active; no signal in intestine only”.

Turning to `COC(=O)CSc1nc2sc3c(c2c(=O)n1C1CCCCC1)CCN(C)C3`, the cell count in assay [1] is 390. Also, the inhibition is -4.4% (inactive) in assay [1]; -127% (inactive) in assay [3]; -8.59% (inactive) in [5]; 14.6% (inactive) in assay [10]; 15.7% (inactive) in assay [11]; 38.9% (inactive) in assay [12]. In addition, the inhibition of aggregation in [2] was -16% (inactive). The nuclei count in assay [2] stood at 102%; in assay [3] it was 140%. In addition, the z-score is -0.811 in assay [4] (setting [13]), -0.963 in assay [4] (setting [14]) and 1.03 in assay [4] (setting [15]). For the same compound, in assay [6], the fluorescence slope was -0.289 (inactive). Moreover, the NADPH fluorescence slope in assay [7] is 2e-05 (inactive). Moreover, the slope in assay [8] was 0.00385 (inactive). Moreover, the compound was called inactive in [9].

Turning to `Cc1[nH]c2ccc(F)cc2c(=O)c1SC(F)(F)C(F)C(F)(F)F` (stereo not given), the cell count in [1] was found to be 491. Besides, the inhibition in assay [1] is -1.1% (inactive); in assay [3] it was -48.3% (inactive); in assay [5] it was 2.46% (inactive); in assay [10], -4.7% (inactive); in assay [11], 14.5% (inactive); in assay [12], 20.3% (inactive). In addition, the inhibition of aggregation in assay [2] is 4% (inactive). For the same compound, the nuclei count in assay [2] was determined as 77.7%; in assay [3], 123%. Besides, the z-score is -0.588 in assay [4] (setting [13]), 0.342 in assay [4] (setting [14]) and -0.414 in assay [4] (setting [15]). Further, in assay [6], the fluorescence slope is -0.42 (inactive). In addition, in [7], the NADPH fluorescence slope was -3.8e-05 (inactive). Further, the slope in [8] was 0.0059 (inactive). In assay [9], the call was inactive.

For `Cc1c(/C(O)=C2/C(=O)C(=O)N(CCN3CCOCC3)C2c2cccnc2)cnn1-c1ccccc1` (stereo not given), in [1], the cell count stood at 509. For the same compound, the inhibition in [1] is 4.8% (inactive); in assay [3], -26.8% (inactive); in assay [5], 1.6e-07% (inactive); in [10], 23.9% (inactive); in [11], -12% (inactive); in assay [12], -9.27% (inactive). The inhibition of aggregation in [2] was 1.3% (inactive). In addition, the nuclei count in [2] turned out to be 102%; in [3], 107%. Also, the values for the z-score in assay [4] (setting [13]), in assay [4] (setting [14]) and in [4] (setting [15]) were 0.15, -0.278 and -0.0426, respectively. For the same compound, in [6], the fluorescence slope was -0.602 (inactive). Also, the NADPH fluorescence slope in [7] was -1.5e-05 (inactive). Further, in [8], the slope was 0.00432 (inactive). Besides, the call in assay [9] was inactive.

Take `CC(=O)Oc1cc(C(C)C)c(OCCN(C)C)cc1C`: the cell count in [1] was determined as 467. For the same compound, the inhibition was -9.4% (inactive) in [1]; -10.4% (inactive) in assay [3]; 13.3% (inactive) in [5]; 6.3% (inactive) and 24.6% (inactive) in [10]; 15% (inactive) in assay [11]; 49.2% (inactive) in [12]. Besides, the inhibition of aggregation in [2] was 22.4% (inactive). The results for the nuclei count in [2] and in [3] were 95.3% and 108%, respectively. Besides, the z-score in assay [4] (setting [13]) was -0.0151; in [4] (setting [14]), 0.045; in [4] (setting [15]), -0.157. For the same compound, the fluorescence slope in assay [6] is -0.475 (inactive). For the same compound, the NADPH fluorescence slope in assay [7] was -5.3e-05 (inactive). For the same compound, the slope in assay [8] is 0.0046 (inactive). Moreover, the outcome in [9] was inactive.

Regarding `CCOC(=O)C1CCN(c2nc3ccccc3nc2C(C#N)C(=O)OC(C)C)CC1` (stereo not given), the cell count in assay [1] stood at 520. Also, the inhibition in assay [1] was -11.5% (inactive); in assay [3], -90.1% (inactive); in assay [5] it was -4.27% (inactive); in assay [10] it was 9.67% (inactive); in assay [11] it was -15.8% (inactive); in assay [12], -37.7% (inactive). For the same compound, the inhibition of aggregation in assay [2] is -208% (inactive). For the same compound, the nuclei count amounted to 104% in assay [2] and 128% in [3]. Moreover, the figures for the z-score in [4] (setting [13]), in assay [4] (setting [14]) and in [4] (setting [15]) were -0.0557, 0.253 and -0.0521, respectively. In addition, in [6], the fluorescence slope is -0.341 (inactive). For the same compound, in assay [7], the NADPH fluorescence slope was -2.3e-08 (inactive). Further, in [8], the slope is 0.00139 (inactive). The compound was called inactive in assay [9].
